Data as given in PubChem BioAssay (EPA / NIEHS).
Inconclusive results are not listed. Calls of active or inactive are those of the source. Rule for the calls, unless noted: active = hit-call score of the fitted dose curve at least 0.9, where 1 is the maximum; inconclusive = response in the unintended direction; inactive = score below 0.9.

Tests used:
[1] = molecular target: Estrogen receptor (Homo sapiens) (UniProt P03372); experiment: OT_ERa_GFPERaERE_0480: Odyssey Thera (OT) 8-hour HeLa Transcription Induction Assay for Estrogen Receptor (AID 2283381; active = hit-call score of the fitted dose curve at least 0.9, where 1 is the maximum; inactive = score below 0.9)
How it was run: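 Fluorescent reporter signal, imaged by microscopy and scored with image-analysis algorithms, was taken 8 h after chemical dosing of HeLa cells; activity was fitted upward relative to DMSO.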

[2] = molecular target: Estrogen receptor (Homo sapiens) (UniProt P03372); experiment: OT_ERa_GFPERaERE_0120: Odyssey Thera (OT) 2-hour HeLa Transcription Induction Assay for Estrogen Receptor (AID 2283382)
How it was run: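 HeLa, 384-well, 2 h chemical exposure; GFP reporter induction (ERE), fluorescence microscopy; high content image analysis; positive fitting direction vs DMSO.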

[3] = molecular target: Bile acid receptor (Homo sapiens) (UniProt Q96RI1); experiment: OT_FXR_FXRSRC1_1440: Odyssey Thera (OT) 24-hour HEK293T Protein-Complementation Assay for Farnesoid X receptor/SRC-1 Co-activator (AID 2283384)
How it was run: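 Compounds are applied to human kidney HEK293T cells expressing bait and prey fused to reporter protein fragments; after 24 h, reconstituted reporter fluorescence is measured. Activity is fitted as signal gain over DMSO.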

[4] = molecular target: Retinoic acid receptor RXR-alpha (Homo sapiens) (UniProt P19793); experiment: OT_NURR1_NURR1RXRa_1440: Odyssey Thera (OT) 24-hour HEK293T Protein Complementation Assay for Nurr1/retinoid X receptor (RXR) (AID 2283386)
How it was run: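 Interaction of Nurr1 with RXRα brings fused reporter fragments together in human HEK293T cells, restoring a functional reporter. Fluorescence intensity is measured 24 h after chemical treatment, and values are analysed in the positive direction against DMSO.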

[5] = molecular target: Peroxisome proliferator-activated receptor gamma (Homo sapiens) (UniProt P37231); experiment: OT_PPARg_PPARgSRC1_0480: Odyssey Thera (OT) 8-hour Protein-Complementation Assay for Peroxisome Proliferator-activated Receptor Gamma / SRC-1 Co-activator (AID 2283387)
How it was run: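 Protein-fragment complementation of split Venus YFP reports PPARg/SRC-1 interaction in HEK293T (transfected 48 h before treatment), exposed 8 h. Readout: N/C fluorescence ratio at 488 nm from imaging, Draq5 for segmentation, positive fit relative to DMSO.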

[6] = CEETOX_H295R_11DCORT: CeeTox H295R High-throughput Steroidogenesis Assay for 11-Deoxycortisol (11DCORT) (AID 2283432; active = hit-call score of the fitted dose curve at least 0.9, where 1 is the maximum; inactive = score below 0.9;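 for AC50: 11-deoxycortisol secreted into the medium measured by LC-MS/MS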); conditions: actives raise or lower the signal
How it was run: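 Human adrenal H295R cells were prestimulated with 10 uM forskolin for 48 h, then exposed to test chemical (0.1% DMSO final) for 48 h. Medium 11-deoxycortisol was quantified by MTBE extraction and HPLC-MS/MS; bidirectional fitting relative to DMSO.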

[7] = CEETOX_H295R_OHPREG: CeeTox H295R High-throughput Steroidogenesis Assay for OH-Pregnenolone (OHPREG) (AID 2283434; active = hit-call score of the fitted dose curve at least 0.9, where 1 is the maximum; inactive = score below 0.9); conditions: actives raise or lower the signal
How it was run: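 Hormone levels in spent medium were measured by tandem mass spectrometry following liquid-liquid extraction. Cells (H295R) had been forskolin-stimulated (10 uM, 48 h) before a 48 h chemical exposure at 0.1% DMSO, with activity fitted in both directions against DMSO.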

[8] = CEETOX_H295R_OHPROG: CeeTox H295R High-throughput Steroidogenesis Assay for OH-Progesterone (OHPROG) (AID 2283435; active = hit-call score of the fitted dose curve at least 0.9, where 1 is the maximum; inactive = score below 0.9;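 for AC50: 17alpha-hydroxyprogesterone secreted into medium measured by HPLC-MS/MS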); conditions: actives raise or lower the signal
How it was run: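 H295R, 10 uM forskolin prestim 48 h; cmpd in 0.1% DMSO 48 h; medium MTBE-extracted, HPLC-MS/MS for OH-progesterone; 7-pt std curve; bidirectional fit vs DMSO; MTT viability, chemicals diluted until viability >/=70%.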

[9] = CEETOX_H295R_CORTISOL: CeeTox H295R High-throughput Steroidogenesis Assay for Cortisol (AID 2283438; active = hit-call score of the fitted dose curve at least 0.9, where 1 is the maximum; inactive = score below 0.9;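 note: cortisol secreted into medium quantified by LC-MS/MS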); conditions: actives raise or lower the signal
How it was run: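 Forskolin 10 uM 48 h prestim → test cmpd in DMSO (0.1% final) 48 h → medium MTBE-extracted → LC-MS/MS cortisol vs 7-pt std curve. Gain/loss of signal fitted vs DMSO. MTT viability in same wells.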

[10] = CEETOX_H295R_DOC: CeeTox H295R High-throughput Steroidogenesis Assay for DOC (AID 2283439; active = hit-call score of the fitted dose curve at least 0.9, where 1 is the maximum; inactive = score below 0.9); conditions: actives raise or lower the signal
How it was run: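 Readout: 11-deoxycorticosterone in culture medium by reverse-phase C18 HPLC with ESI+ tandem MS after MTBE extraction. Cells: H295R, forskolin-primed (10 uM, 48 h), chemical-treated 48 h; DMSO 0.1% final. Activity fitted bidirectionally versus DMSO.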

[11] = CEETOX_H295R_ESTRADIOL: CeeTox H295R High-throughput Steroidogenesis Assay for Estradiol (AID 2283440; active = hit-call score of the fitted dose curve at least 0.9, where 1 is the maximum; inactive = score below 0.9;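 note: estradiol secreted into medium quantified by LC-MS/MS after dansyl derivatisation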); conditions: actives raise or lower the signal
How it was run: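 H295R adrenocortical cells were prestimulated with 10 uM forskolin for 48 h, then exposed to test chemical in 0.1% DMSO for 48 h. Medium estradiol was extracted with MTBE, dansyl-derivatized and quantified by HPLC-MS/MS; bidirectional fit versus DMSO.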

[12] = CEETOX_H295R_ESTRONE: CeeTox H295R High-throughput Steroidogenesis Assay for Estrone (AID 2283441; active = hit-call score of the fitted dose curve at least 0.9, where 1 is the maximum; inactive = score below 0.9;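 note: estrone secreted into medium measured by LC-MS/MS after dansyl derivatization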); conditions: actives raise or lower the signal
How it was run: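 H295R cells prestimulated 48 h with 10 uM forskolin, then exposed 48 h to chemicals in 0.1% DMSO final; estrone in medium extracted with MTBE, dansyl-derivatized, quantified by HPLC-MS/MS; bidirectional fitting versus DMSO, viability by MTT.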

[13] = CEETOX_H295R_PROG: CeeTox H295R High-throughput Steroidogenesis Assay for Progesterone (PROG) (AID 2283442; active = hit-call score of the fitted dose curve at least 0.9, where 1 is the maximum; inactive = score below 0.9;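 for AC50: human H295R adrenal cells primed with 10 µM forskolin before dosing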); conditions: actives raise or lower the signal
How it was run: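 H295R human adrenal cells were prestimulated with 10 uM forskolin for 48 h, then exposed to test chemical (0.1% DMSO final) for 48 h. Medium progesterone was MTBE-extracted and quantified by HPLC-MS/MS, with bidirectional fitting against DMSO.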

[14] = molecular target: Retinoic acid receptor RXR-alpha (Homo sapiens) (UniProt P19793); experiment: OT_NURR1_NURR1RXRa_0480: Odyssey Thera (OT) 8-hour HEK293T Protein Complementation Assay for Nurr1/retinoid X receptor (RXR) (AID 2283385)
How it was run: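 8 h compound exposure, HEK293T; Nurr1/RXRα fragment complementation; fluorescence intensity; positive fitting direction vs DMSO baseline.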

[15] = molecular target: Peroxisome proliferator-activated receptor gamma (Homo sapiens) (UniProt P37231); experiment: OT_PPARg_PPARgSRC1_1440: Odyssey Thera (OT) 24-hour Protein-Complementation Assay for Peroxisome Proliferator-activated Receptor Gamma/ SRC-1 Co-activator (AID 2283388)
How it was run: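 HEK293T cells transiently transfected with PPARg and SRC-1 fused via (Gly4Ser)2 linker to split Venus YFP fragments (IFP1/IFP2) were dosed 24 h; fixed, Draq5-stained, imaged at 488/635 nm; nuclear/cytoplasmic fluorescence ratio scored versus DMSO baseline, gain-of-signal.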

[16] = molecular target: Bile acid receptor (Homo sapiens) (UniProt Q96RI1); experiment: OT_FXR_FXRSRC1_0480: Odyssey Thera (OT) 8-hour HEK293T Protein-Complementation Assay for Farnesoid X receptor/SRC-1 Co-activator (AID 2283383)
How it was run: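 Human kidney HEK293T cells carried FXR/SRC-1 fragment-complementation constructs. Compounds were added and incubated 8 h. Reporter reassembly upon receptor–co-activator interaction was then quantified by fluorescence, with curves fitted in the positive direction relative to DMSO.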

Measured: AC50

Chain of Estrogen receptor (Homo sapiens) (P03372 whole entry, looked up): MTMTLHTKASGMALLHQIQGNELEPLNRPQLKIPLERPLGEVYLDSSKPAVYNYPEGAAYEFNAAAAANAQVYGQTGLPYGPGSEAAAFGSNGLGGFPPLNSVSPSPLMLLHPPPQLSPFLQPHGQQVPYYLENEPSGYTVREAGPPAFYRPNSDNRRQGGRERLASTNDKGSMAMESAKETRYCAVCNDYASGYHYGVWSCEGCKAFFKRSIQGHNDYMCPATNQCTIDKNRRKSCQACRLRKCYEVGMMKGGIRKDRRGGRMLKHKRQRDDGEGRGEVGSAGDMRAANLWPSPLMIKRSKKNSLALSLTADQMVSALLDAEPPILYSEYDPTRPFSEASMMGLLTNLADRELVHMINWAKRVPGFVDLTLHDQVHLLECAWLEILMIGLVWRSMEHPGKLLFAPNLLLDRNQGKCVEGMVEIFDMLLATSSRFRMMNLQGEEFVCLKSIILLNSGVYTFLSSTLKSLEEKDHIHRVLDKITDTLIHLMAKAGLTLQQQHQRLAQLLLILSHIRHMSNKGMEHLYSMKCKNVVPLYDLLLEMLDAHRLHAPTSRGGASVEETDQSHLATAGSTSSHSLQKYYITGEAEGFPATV
Chain of Peroxisome proliferator-activated receptor gamma (Homo sapiens) (P37231 whole entry, looked up, the tested form may be a part): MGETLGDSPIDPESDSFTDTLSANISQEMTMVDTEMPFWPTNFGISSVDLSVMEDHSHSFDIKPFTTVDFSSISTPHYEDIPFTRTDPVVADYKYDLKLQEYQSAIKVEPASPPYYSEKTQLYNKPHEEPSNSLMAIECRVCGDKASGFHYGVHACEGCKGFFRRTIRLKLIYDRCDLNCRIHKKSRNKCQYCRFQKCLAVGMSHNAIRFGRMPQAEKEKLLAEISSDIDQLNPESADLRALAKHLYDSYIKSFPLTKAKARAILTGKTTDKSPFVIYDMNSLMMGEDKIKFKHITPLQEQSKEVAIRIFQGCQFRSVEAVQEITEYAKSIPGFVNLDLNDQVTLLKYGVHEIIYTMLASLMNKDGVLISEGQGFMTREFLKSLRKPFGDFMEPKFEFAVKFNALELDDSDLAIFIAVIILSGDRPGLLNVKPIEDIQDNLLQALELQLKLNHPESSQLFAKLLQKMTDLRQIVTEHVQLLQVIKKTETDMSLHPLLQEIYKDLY
Chain of Bile acid receptor (Homo sapiens) (Q96RI1 whole entry, looked up, the tested form may be a part): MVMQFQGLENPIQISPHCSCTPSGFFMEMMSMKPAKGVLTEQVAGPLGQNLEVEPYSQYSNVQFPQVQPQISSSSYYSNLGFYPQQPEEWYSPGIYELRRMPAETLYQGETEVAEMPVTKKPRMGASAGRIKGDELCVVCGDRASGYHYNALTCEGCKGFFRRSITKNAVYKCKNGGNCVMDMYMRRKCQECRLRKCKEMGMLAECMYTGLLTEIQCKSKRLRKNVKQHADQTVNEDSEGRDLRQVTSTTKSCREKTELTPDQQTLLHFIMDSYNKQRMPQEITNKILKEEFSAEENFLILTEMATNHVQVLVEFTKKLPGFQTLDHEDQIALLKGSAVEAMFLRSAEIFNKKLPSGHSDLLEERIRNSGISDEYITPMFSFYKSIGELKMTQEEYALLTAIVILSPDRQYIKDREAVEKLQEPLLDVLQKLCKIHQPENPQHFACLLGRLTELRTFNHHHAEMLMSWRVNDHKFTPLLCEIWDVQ
Chain of Retinoic acid receptor RXR-alpha (Homo sapiens) (P19793 whole entry, looked up, the tested form may be a part): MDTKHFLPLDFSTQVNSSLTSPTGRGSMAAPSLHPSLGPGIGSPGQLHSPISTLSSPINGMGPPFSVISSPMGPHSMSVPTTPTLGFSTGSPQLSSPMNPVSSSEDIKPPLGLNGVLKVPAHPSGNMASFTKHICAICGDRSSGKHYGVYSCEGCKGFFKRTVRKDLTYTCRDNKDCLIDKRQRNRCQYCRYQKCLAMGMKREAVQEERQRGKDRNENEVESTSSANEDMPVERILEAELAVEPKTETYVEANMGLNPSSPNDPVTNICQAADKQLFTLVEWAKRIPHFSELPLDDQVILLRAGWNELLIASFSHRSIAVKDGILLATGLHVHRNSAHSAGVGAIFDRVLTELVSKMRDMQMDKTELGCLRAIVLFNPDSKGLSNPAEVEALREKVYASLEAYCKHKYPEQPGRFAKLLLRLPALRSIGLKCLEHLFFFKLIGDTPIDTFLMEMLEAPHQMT

CC(=O)OCCC(C)CC(C)(C)C (stereo unspecified)
inactive: [1] | [2] | [3] | [4] | [5]

NC(=O)Nc1ccc(Cl)cc1
inactive: [1] | [2] | [4] | [5] | [6] | [7] | [8] | [9] | [10] | [11] | [12] | [13]

C=C(C)C(=O)O
inactive: [1] | [2] | [14] | [5] | [15]

CC(=O)OCCOC(C)=O
inactive: [1] | [2] | [4] | [5]

CCCCc1ccc(N)cc1
inactive: [1] | [2] | [4] | [5] | [15]

CC(C)(N)CO
inactive: [1] | [2] | [3] | [5]

CCCCCCCCCCCCCC(=O)O
active: [3] 81.8 µM
inactive: [1] | [2] | [16] | [4] | [5]

c1ccc(CCCc2ccccn2)cc1
inactive: [1] | [2] | [3] | [14] | [5] | [7] | [8] | [11] | [12]
active: [16] 50 µM | [13] 50 µM

CC(C)c1cccc(O)c1
inactive: [1] | [2] | [14] | [4] | [5] | [15] | [6] | [7] | [9] | [10] | [11] | [12] | [13]
active: [8] 39 µM

CCC(=O)/C=C/C1C(C)=CCCC1(C)C (stereo unspecified)
active: [16] 50 µM | [3] 82.5 µM | [14] 78.4 µM
inactive: [4] | [5]

CCC/C=C/C=O
inactive: [1] | [2] | [5]

O=C1c2ccccc2C(=O)N1SC1CCCCC1
inactive: [1]
active: [2] 36.3 µM

O=Nc1ccc(Nc2ccccc2)cc1
inactive: [16] | [5] | [15]
active: [1] 72.3 µM | [2] 28.2 µM | [14] 0.707 µM

CC(C)(C)C(=O)c1ccccc1
inactive: [1] | [2] | [14] | [4]

CCCCCCCCCCCCCCCC(=O)OC[C@H](O)[C@H]1OC(=O)C(O)=C1O
inactive: [1] | [2] | [14] | [5]
active: [4] 84.2 µM

OCCN1CCNCC1
inactive: [1] | [2] | [16] | [3] | [14] | [4] | [5]

O=C1NC(=O)c2ccccc21
inactive: [16] | [3] | [14] | [4] | [5] | [15]

CCCCOCCOCCOCCOCCO
inactive: [1] | [2] | [14] | [4] | [5]

CC(=O)C=CC1=C(C)CCCC1(C)C
active: [14] 50 µM
inactive: [1] | [2] | [16] | [4] | [5]

CC1COc2ccccc2N1C(=O)C(Cl)Cl (stereo unspecified)
inactive: [1] | [2] | [14] | [5] | [15] | [11] | [12] | [13]
active: [6] 25.2 µM | [7] 3.66 µM | [9] 32.3 µM | [10] 10.4 µM

OCCOCCOCCOCCO
inactive: [1] | [2] | [14] | [4]

CCCCCCCCC
inactive: [1] | [2] | [4] | [5]

CN(C)CCCN
inactive: [1] | [2] | [3] | [4] | [5] | [15]

CCN(CC)c1ccc2c(-c3ccccc3C(=O)O)c3ccc(=[N+](CC)CC)cc-3oc2c1
active: [16] 35.2 µM | [3] 38.9 µM | [14] 12.7 µM | [4] 16.1 µM | [5] 12.2 µM | [15] 12 µM
inactive: [1] | [2]

CCCCCCCCC=O
inactive: [1] | [2] | [3] | [14] | [4] | [5]

Cc1ccc(S)cc1
active: [14] 79.4 µM | [4] 79.8 µM
inactive: [1] | [2] | [5] | [15]

BrC1CCC(Br)C(Br)CCC(Br)C(Br)CCC1Br (stereo unspecified)
active: [16] 18.2 µM | [3] 17.4 µM
inactive: [1] | [2] | [14] | [4] | [5] | [15]

CCCCCCCCCC=O
inactive: [1] | [2] | [14] | [4] | [5]

NCCCN1CCOCC1
inactive: [1] | [2] | [16] | [14] | [5]

COc1c(Cl)c(Cl)c(Cl)c(Cl)c1Cl
inactive: [16] | [14]

O=C[C@@H](O)[C@H](O)[C@H](O)CO
inactive: [14] | [4] | [5] | [15]

CCCCCC(CO)CCC (stereo unspecified)
inactive: [14] | [4] | [5]

CCCCCCCCCCCCCCCC(=O)O
inactive: [14] | [4] | [5]
